Inconclusive results are not listed. The source made the active and inactive calls. Unless noted, the call rests on the fitted dose curve; in most records, active means well fitted curve in the direction sought with a large enough effect; inconclusive means small, poorly fitted or top-dose-only effect, or another doubt; inactive means no such curve, though single readings can be large; an effect the other way counts as inactive or inconclusive.
What was measured:
[1] = target: ATP-dependent 6-phosphofructokinase (Trypanosoma brucei brucei) (UniProt O15648); assay: qHTS Assay to Find Inhibitors of T. brucei phosphofructokinase: hit validation (AID 492961);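 further: luminescence reports ADP formed as PFK phosphorylates fructose-6-phosphate with ATP; on the % scale 0 is the no-effect control and ±100 the full control effect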
Chain of ATP-dependent 6-phosphofructokinase (Trypanosoma brucei brucei) (O15648 whole entry, looked up): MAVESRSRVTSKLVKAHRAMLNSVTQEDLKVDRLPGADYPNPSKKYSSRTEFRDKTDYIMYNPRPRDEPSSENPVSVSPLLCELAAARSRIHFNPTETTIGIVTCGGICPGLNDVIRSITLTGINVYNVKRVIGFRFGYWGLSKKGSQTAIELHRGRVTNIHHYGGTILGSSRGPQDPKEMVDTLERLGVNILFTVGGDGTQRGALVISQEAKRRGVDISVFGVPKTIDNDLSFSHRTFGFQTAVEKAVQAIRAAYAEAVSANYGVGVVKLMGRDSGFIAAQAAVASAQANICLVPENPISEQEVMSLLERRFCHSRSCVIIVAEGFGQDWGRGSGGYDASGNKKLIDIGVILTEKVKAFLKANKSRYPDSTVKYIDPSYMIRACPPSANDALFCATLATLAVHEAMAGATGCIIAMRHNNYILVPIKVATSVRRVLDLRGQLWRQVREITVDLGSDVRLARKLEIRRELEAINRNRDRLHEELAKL
Procedure, shortened: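 Compounds titrated; %activity normalized to 0x and 1x enzyme controls, curve-fitted. Readout: ADP-Glo luminescence after 45 min room-temperature reaction of 1.25 nM PFK, 0.1 mM ATP, 0.5 mM F6P, pH 8.0.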

[2] = target: Ubiquitin carboxyl-terminal hydrolase 1 (Homo sapiens) (UniProt O94782); assay: Inhibitors of USP1/UAF1: Pilot qHTS (AID 504865);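 further: rhodamine fluorescence freed from ubiquitin-rhodamine substrate followed over time; top concentration of the series differs between compounds; on the % scale 0 is the no-effect control and ±100 the full control effect; nearly all actives have a fitted effect of over 35% in size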
Chain of Ubiquitin carboxyl-terminal hydrolase 1 (Homo sapiens) (O94782 whole entry, looked up): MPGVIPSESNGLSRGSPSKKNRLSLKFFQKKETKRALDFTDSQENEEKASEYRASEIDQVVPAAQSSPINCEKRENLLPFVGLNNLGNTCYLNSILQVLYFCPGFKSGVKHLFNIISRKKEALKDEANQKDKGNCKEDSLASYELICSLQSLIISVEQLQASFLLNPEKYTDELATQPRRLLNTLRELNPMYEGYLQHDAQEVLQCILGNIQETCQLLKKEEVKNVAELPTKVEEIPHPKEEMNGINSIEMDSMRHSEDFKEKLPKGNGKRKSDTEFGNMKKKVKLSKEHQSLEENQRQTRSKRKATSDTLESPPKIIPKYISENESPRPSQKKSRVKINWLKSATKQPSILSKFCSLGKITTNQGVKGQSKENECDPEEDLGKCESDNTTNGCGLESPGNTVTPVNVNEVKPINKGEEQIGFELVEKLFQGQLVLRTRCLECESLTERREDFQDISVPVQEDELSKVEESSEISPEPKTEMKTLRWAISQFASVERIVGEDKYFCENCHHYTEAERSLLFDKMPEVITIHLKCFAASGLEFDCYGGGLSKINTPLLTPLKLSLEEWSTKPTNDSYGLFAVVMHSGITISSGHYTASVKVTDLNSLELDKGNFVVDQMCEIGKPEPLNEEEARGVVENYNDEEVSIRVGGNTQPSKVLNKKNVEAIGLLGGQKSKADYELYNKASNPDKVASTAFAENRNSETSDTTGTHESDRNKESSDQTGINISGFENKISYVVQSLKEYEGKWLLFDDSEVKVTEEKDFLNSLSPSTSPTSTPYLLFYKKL
Procedure, shortened: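 Kinetic fluorescence assay: 1nM USP1/UAF1, 15 min compound preincubation, then 150nM Ub-Rho; 480/540 nm.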

[3] = target: Luciferin 4-monooxygenase (Photinus pyralis) (UniProt P08659); assay: Biochemical firefly luciferase enzyme assay for NPC (AID 624030);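 further: purified P. pyralis luciferase at 10 nM with luciferin and ATP substrate; 0% = DMSO and -100% = full luciferase inhibition by PTC124 control; nearly all actives have a fitted effect of over 70% in size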
Chain of Luciferin 4-monooxygenase (Photinus pyralis) (P08659 whole entry, looked up): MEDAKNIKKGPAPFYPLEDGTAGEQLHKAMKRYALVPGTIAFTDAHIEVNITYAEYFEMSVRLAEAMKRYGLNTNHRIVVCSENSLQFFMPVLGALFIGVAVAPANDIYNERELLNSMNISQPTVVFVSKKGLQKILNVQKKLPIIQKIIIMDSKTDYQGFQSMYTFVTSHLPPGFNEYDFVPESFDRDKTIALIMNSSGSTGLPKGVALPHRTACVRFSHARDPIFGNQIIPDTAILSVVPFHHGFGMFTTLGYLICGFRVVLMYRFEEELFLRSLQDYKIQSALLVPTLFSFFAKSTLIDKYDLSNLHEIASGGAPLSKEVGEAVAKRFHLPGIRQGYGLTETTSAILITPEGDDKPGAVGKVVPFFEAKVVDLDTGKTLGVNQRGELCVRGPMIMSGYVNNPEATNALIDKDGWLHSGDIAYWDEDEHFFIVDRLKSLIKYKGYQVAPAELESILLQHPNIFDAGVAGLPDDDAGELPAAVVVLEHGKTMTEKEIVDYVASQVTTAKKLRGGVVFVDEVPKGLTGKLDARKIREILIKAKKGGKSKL
Procedure, shortened: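 Purified P. pyralis luciferase at 10 nM in 50 mM Tris Acetate (final), luminescence read within 5 minutes of enzyme addition to compounds. Activity normalised to PTC124 versus DMSO; concentration-response curves classed by r2, magnitude and activity.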

[4] = S16 Schwann cell viability assay (CellTiter-Glo assay) (AID 624031);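 further: cellular ATP luminescence as a viability measure; plate controls were DMSO-treated cells for no effect and cell-free wells for full effect; nearly all actives have a fitted effect of over 70% in size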
Procedure, shortened: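 Luminescent ATP read-out (CellTiter-Glo) after 24 h compound exposure of native S16 rat Schwann cells at 37 °C. Signals were normalized between cell-free wells and DMSO-treated cells, set as 0% activity.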

[5] = S16 Schwann cell PMP22 intronic element beta-lactamase assay (AID 624044; calls by dose curve;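 further: 0% = DMSO and -100% = potassium clavulanate positive control; nearly all actives have a fitted effect of over 15% in size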)
Procedure, shortened: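 Rat S16 Schwann cells with beta-Lac driven by a PMP22 intronic element, compound-treated 24 h at 37 °C. LiveBLAzer FRET B/G read: 460 nm normalized to potassium clavulanate vs DMSO; 535 nm FRET as viability; concentration-effect curves classified.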

[6] = system: Zika virus NS2B-NS3 protease; assay: Primary screen GU AMC qHTS for Zika virus inhibitors (AID 1347154);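 further: 0% = no-inhibitor control and -100% = no-enzyme control; nearly all actives have a fitted effect of over 70% in size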
Procedure, shortened: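 Unlinked Zika NS2B hydrophilic domain–NS3 protease complex at 25 nM in 10 mM Tris-HCl pH 8.0, 0.01% Tween 20, with an AMC peptide substrate. Fluorescence change (340/450 nm) over 15 min at room temperature, normalized to controls, fitted to 4-parameter Hill.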

[7] = Primary qHTS for small molecule stabilizers of the endoplasmic reticulum resident proteome: Secreted ER Calcium Modulated Protein (SERCaMP) assay (AID 1508630); further: on the % scale 0 is the no-effect control and ±100 the full control effect
Procedure, shortened: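 GLuc-SERCaMP-expressing SH-SY5Y cells, pretreated 16 h with compound, are challenged with thapsigargin to empty ER calcium stores; after 4 h, coelenterazine is added directly to the medium and luminescence is imaged.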

[8] = qHTS profiling for inhibitors of Plasmodium falciparum proliferation (AID 504749);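 further: 0% = DMSO vehicle and full inhibition = artemisinin control; nearly all actives have a fitted effect of over 60% in size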; settings: P. falciparum in erythrocytes, SYBR Green DNA, 72 h, at 28.7 µM (top of the series)
Procedure, shortened: (§1)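 Readout was DNA-dye fluorescence from lysed cultures, ex 485/em 535 nm. Parasitized red cells had grown 72 h with compound; data scaled between 0.29 uM artemisinin and DMSO wells and corrected using vehicle-only plates.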

3D7 = assay: as above; settings: P. falciparum in erythrocytes, SYBR Green DNA, 72 h; series mostly up to 28.7 µM
Procedure, shortened: as §1

7G8 = assay: as above; settings: P. falciparum in erythrocytes, SYBR Green DNA, 72 h; series mostly up to 28.7 µM
Procedure, shortened: as §1

AA1029 = assay: as above; settings: P. falciparum in erythrocytes, SYBR Green DNA, 72 h; series mostly up to 28.7 µM
Procedure, shortened: as §1

AS120 = assay: as above; settings: P. falciparum in erythrocytes, SYBR Green DNA, 72 h; series mostly up to 28.7 µM
Procedure, shortened: as §1

ATS189 = assay: as above; settings: P. falciparum in erythrocytes, SYBR Green DNA, 72 h; series mostly up to 28.7 µM
Procedure, shortened: as §1

ATS95 = assay: as above; settings: P. falciparum in erythrocytes, SYBR Green DNA, 72 h; series mostly up to 28.7 µM
Procedure, shortened: as §1

C2A = assay: as above; settings: P. falciparum in erythrocytes, SYBR Green DNA, 72 h; series mostly up to 28.7 µM
Procedure, shortened: as §1

CP185 = assay: as above; settings: P. falciparum in erythrocytes, SYBR Green DNA, 72 h; series mostly up to 28.7 µM
Procedure, shortened: as §1

CP191 = assay: as above; settings: P. falciparum in erythrocytes, SYBR Green DNA, 72 h; series mostly up to 28.7 µM
Procedure, shortened: as §1

CP194 = assay: as above; settings: P. falciparum in erythrocytes, SYBR Green DNA, 72 h; series mostly up to 28.7 µM
Procedure, shortened: as §1

CP201 = assay: as above; settings: P. falciparum in erythrocytes, SYBR Green DNA, 72 h; series mostly up to 28.7 µM
Procedure, shortened: as §1

CP203 = assay: as above; settings: P. falciparum in erythrocytes, SYBR Green DNA, 72 h; series mostly up to 28.7 µM
Procedure, shortened: as §1

CP211 = assay: as above; settings: P. falciparum in erythrocytes, SYBR Green DNA, 72 h; series mostly up to 28.7 µM
Procedure, shortened: as §1

CP215 = assay: as above; settings: P. falciparum in erythrocytes, SYBR Green DNA, 72 h; series mostly up to 28.7 µM
Procedure, shortened: as §1

CP217 = assay: as above; settings: P. falciparum in erythrocytes, SYBR Green DNA, 72 h; series mostly up to 28.7 µM
Procedure, shortened: as §1

CP237 = assay: as above; settings: P. falciparum in erythrocytes, SYBR Green DNA, 72 h; series mostly up to 28.7 µM
Procedure, shortened: as §1

CP238 = assay: as above; settings: P. falciparum in erythrocytes, SYBR Green DNA, 72 h; series mostly up to 28.7 µM
Procedure, shortened: as §1

CP247 = assay: as above; settings: P. falciparum in erythrocytes, SYBR Green DNA, 72 h; series mostly up to 28.7 µM
Procedure, shortened: as §1

CP250 = assay: as above; settings: P. falciparum in erythrocytes, SYBR Green DNA, 72 h; series mostly up to 28.7 µM
Procedure, shortened: as §1

CP252 = assay: as above; settings: P. falciparum in erythrocytes, SYBR Green DNA, 72 h; series mostly up to 28.7 µM
Procedure, shortened: as §1

CP256 = assay: as above; settings: P. falciparum in erythrocytes, SYBR Green DNA, 72 h; series mostly up to 28.7 µM
Procedure, shortened: as §1

CP260 = assay: as above; settings: P. falciparum in erythrocytes, SYBR Green DNA, 72 h; series mostly up to 28.7 µM
Procedure, shortened: as §1

CP262 = assay: as above; settings: P. falciparum in erythrocytes, SYBR Green DNA, 72 h; series mostly up to 28.7 µM
Procedure, shortened: as §1

CP265 = assay: as above; settings: P. falciparum in erythrocytes, SYBR Green DNA, 72 h; series mostly up to 28.7 µM
Procedure, shortened: as §1

CP266 = assay: as above; settings: P. falciparum in erythrocytes, SYBR Green DNA, 72 h; series mostly up to 28.7 µM
Procedure, shortened: as §1

CP268 = assay: as above; settings: P. falciparum in erythrocytes, SYBR Green DNA, 72 h; series mostly up to 28.7 µM
Procedure, shortened: as §1

CP269 = assay: as above; settings: P. falciparum in erythrocytes, SYBR Green DNA, 72 h; series mostly up to 28.7 µM
Procedure, shortened: as §1

CP286 = assay: as above; settings: P. falciparum in erythrocytes, SYBR Green DNA, 72 h; series mostly up to 28.7 µM
Procedure, shortened: as §1

CP291 = assay: as above; settings: P. falciparum in erythrocytes, SYBR Green DNA, 72 h; series mostly up to 28.7 µM
Procedure, shortened: as §1

CP305 = assay: as above; settings: P. falciparum in erythrocytes, SYBR Green DNA, 72 h; series mostly up to 28.7 µM
Procedure, shortened: as §1

CP315 = assay: as above; settings: P. falciparum in erythrocytes, SYBR Green DNA, 72 h; series mostly up to 28.7 µM
Procedure, shortened: as §1

CP325 = assay: as above; settings: P. falciparum in erythrocytes, SYBR Green DNA, 72 h; series mostly up to 28.7 µM
Procedure, shortened: as §1

CP329 = assay: as above; settings: P. falciparum in erythrocytes, SYBR Green DNA, 72 h; series mostly up to 28.7 µM
Procedure, shortened: as §1

CP335 = assay: as above; settings: P. falciparum in erythrocytes, SYBR Green DNA, 72 h; series mostly up to 28.7 µM
Procedure, shortened: as §1

DFO2036 = assay: as above; settings: P. falciparum in erythrocytes, SYBR Green DNA, 72 h; series mostly up to 28.7 µM
Procedure, shortened: as §1

DIV14 = assay: as above; settings: P. falciparum in erythrocytes, SYBR Green DNA, 72 h; series mostly up to 28.7 µM
Procedure, shortened: as §1

DIV17 = assay: as above; settings: P. falciparum in erythrocytes, SYBR Green DNA, 72 h; series mostly up to 28.7 µM
Procedure, shortened: as §1

DIV30 = assay: as above; settings: P. falciparum in erythrocytes, SYBR Green DNA, 72 h; series mostly up to 28.7 µM
Procedure, shortened: as §1

Dd2 = assay: as above; settings: P. falciparum in erythrocytes, SYBR Green DNA, 72 h; series mostly up to 28.7 µM
Procedure, shortened: as §1

ECU = assay: as above; settings: P. falciparum in erythrocytes, SYBR Green DNA, 72 h; series mostly up to 28.7 µM
Procedure, shortened: as §1

FAB9 = assay: as above; settings: P. falciparum in erythrocytes, SYBR Green DNA, 72 h; series mostly up to 28.7 µM
Procedure, shortened: as §1

GB4 = assay: as above; settings: P. falciparum in erythrocytes, SYBR Green DNA, 72 h; series mostly up to 28.7 µM
Procedure, shortened: as §1

HB3 = assay: as above; settings: P. falciparum in erythrocytes, SYBR Green DNA, 72 h; series mostly up to 28.7 µM
Procedure, shortened: as §1

ICS = assay: as above; settings: P. falciparum in erythrocytes, SYBR Green DNA, 72 h; series mostly up to 28.7 µM
Procedure, shortened: as §1

JCK = assay: as above; settings: P. falciparum in erythrocytes, SYBR Green DNA, 72 h; series mostly up to 28.7 µM
Procedure, shortened: as §1

N140 = assay: as above; settings: P. falciparum in erythrocytes, SYBR Green DNA, 72 h; series mostly up to 28.7 µM
Procedure, shortened: as §1

P93_24 = assay: as above; settings: P. falciparum in erythrocytes, SYBR Green DNA, 72 h; series mostly up to 28.7 µM
Procedure, shortened: as §1

P94_40 = assay: as above; settings: P. falciparum in erythrocytes, SYBR Green DNA, 72 h; series mostly up to 28.7 µM
Procedure, shortened: as §1

PAD = assay: as above; settings: P. falciparum in erythrocytes, SYBR Green DNA, 72 h; series mostly up to 28.7 µM
Procedure, shortened: as §1

PC15 = assay: as above; settings: P. falciparum in erythrocytes, SYBR Green DNA, 72 h; series mostly up to 28.7 µM
Procedure, shortened: as §1

PC26 = assay: as above; settings: P. falciparum in erythrocytes, SYBR Green DNA, 72 h; series mostly up to 28.7 µM
Procedure, shortened: as §1

PC49 = assay: as above; settings: P. falciparum in erythrocytes, SYBR Green DNA, 72 h; series mostly up to 28.7 µM
Procedure, shortened: as §1

SC27B = assay: as above; settings: P. falciparum in erythrocytes, SYBR Green DNA, 72 h; series mostly up to 28.7 µM
Procedure, shortened: as §1

TAB109 = assay: as above; settings: P. falciparum in erythrocytes, SYBR Green DNA, 72 h; series mostly up to 28.7 µM
Procedure, shortened: as §1

TAB113 = assay: as above; settings: P. falciparum in erythrocytes, SYBR Green DNA, 72 h; series mostly up to 28.7 µM
Procedure, shortened: as §1

TAB165 = assay: as above; settings: P. falciparum in erythrocytes, SYBR Green DNA, 72 h; series mostly up to 28.7 µM
Procedure, shortened: as §1

W2 = assay: as above; settings: P. falciparum in erythrocytes, SYBR Green DNA, 72 h; series mostly up to 28.7 µM
Procedure, shortened: as §1

C/C=C1\C2C=C(C)CC1(N)c1ccc(=O)[nH]c1C2 (stereo unspecified)
inactive: outcome [1] | Potency [2] | Potency [3] | outcome [4] | Potency [5] | Potency [6] | Potency [7] | activity, negative = inhibition ([8]; parasite line A) -3.71% | activity, negative = inhibition ([8]; parasite line B) 0.727% | Potency (3D7) | Potency (7G8) | Potency (AA1029) | Potency (AS120) | Potency (ATS189) | Potency (ATS95) | Potency (C2A) | Potency (CP185) | Potency (CP191) | Potency (CP194) | Potency (CP201) | Potency (CP203) | Potency (CP211) | Potency (CP215) | Potency (CP217) | Potency (CP237) | Potency (CP238) | Potency (CP247) | Potency (CP250) | Potency (CP252) | Potency (CP256) | Potency (CP260) | Potency (CP262) | Potency (CP265) | Potency (CP266) | Potency (CP268) | Potency (CP269) | Potency (CP286) | Potency (CP291) | Potency (CP305) | Potency (CP315) | Potency (CP325) | Potency (CP329) | Potency (CP335) | Potency (DFO2036) | Potency (DIV14) | Potency (DIV17) | Potency (DIV30) | Potency (Dd2) | Potency (ECU) | Potency (FAB9) | Potency (GB4) | Potency (HB3) | Potency (ICS) | Potency (JCK) | Potency (N140) | Potency (P93_24) | Potency (P94_40) | Potency (PAD) | Potency (PC15) | Potency (PC26) | Potency (PC49) | Potency (SC27B) | Potency (TAB109) | Potency (TAB113) | Potency (TAB165) | Potency (W2)

From PubChem BioAssay (NCATS)
